From the supplement of paper PMC12669032
Values without a mark were called inactive.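 How the source made its calls: active = AUC reduced over 20% with Padj below 0.05 in at least 2 of 3 replicates; inactive = otherwise.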

Assays:
Experiment in all cases: growth AUC relative to DMSO control (median of replicates) (fraction); higher = more growth (less inhibition), active = hit call of the paper
Details in all cases: 20 µM; 24 h
Akkermansia muciniphila = tested on: Akkermansia muciniphila
How it was run: (§1)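 For each compound at 20 µM (1% DMSO), gut bacterial monocultures seeded at OD600 0.05 grew anaerobically in mGAM at 37 °C in round-bottom 96-well plates. Hourly OD600 readings over 24 h gave growth curves whose minimum OD was set to 0. Area under these curves was normalised to the plate median of solvent-only wells, or to row and column medians on the industrial chemical plate. Values are medians of three biological replicates grown on separate days.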

Bacteroides caccae = tested on: Bacteroides caccae
How it was run: as §1

Bacteroides clarus = tested on: Bacteroides clarus
How it was run: as §1

Bacteroides dorei = tested on: Bacteroides dorei
How it was run: as §1

Bacteroides stercoris = tested on: Bacteroides stercoris
How it was run: as §1

[1] = tested on: Bacteroides thetaiotaomicron
How it was run: as §1

Bacteroides uniformis = tested on: Bacteroides uniformis
How it was run: as §1

[2] = tested on: Bifidobacterium longum subsp. longum
How it was run: as §1

Clostridium difficile = tested on: Clostridium difficile
How it was run: as §1

Collinsella aerofaciens = tested on: Collinsella aerofaciens
How it was run: as §1

SMILES	growth AUC (Akkermansia muciniphila)	growth AUC (Bacteroides caccae)	growth AUC (Bacteroides clarus)	growth AUC (Bacteroides dorei)	growth AUC (Bacteroides stercoris)	growth AUC [1]	growth AUC (Bacteroides uniformis)	growth AUC [2]	growth AUC (Clostridium difficile)	growth AUC (Collinsella aerofaciens)
CCNc1nc(Cl)nc(NC(C)(C)C#N)n1	0.889	1.02	0.983	1.04	0.946	0.998	0.986	0.946	1.05	0.997
CCOP(=S)(OCC)Oc1ccc(=O)n(-c2ccccc2)n1	0.918	0.997	0.943	0.977	0.959	0.948	0.949	1.04	0.936	0.99
CCC(C)(NC(=O)c1cc(Cl)c(C)c(Cl)c1)C(=O)CCl (stereo not given)	0.877	0.949	0.895	0.967	0.86	0.908	0.861	0.953	0.496 (active)	1
CNC(=O)O/N=C/C(C)(C)SC	0.909	1.03	0.993	1.03	0.943	0.987	1.01	0.957	0.979	1.04
CS(=O)(=O)NC(=O)c1cc(Oc2ccc(C(F)(F)F)cc2Cl)ccc1[N+](=O)[O-]	1.03	1.01	0.955	0.972	0.875	0.993	0.992	1.04	0.94	0.951
O=C(O)C(F)(F)C(F)(F)C(F)(F)C(F)(F)C(F)(F)C(F)(F)C(F)(F)C(F)(F)F	1.01	1	1.02	1.03	1.08	1.07	1.02	1.03	0.997	0.997
Cc1cc(Cl)ccc1N=CN(C)C	1.01	1.01	0.995	1	0.985	1.03	1.02	0.981	0.998	1
Oc1ccc(Cl)cc1Cl	1.15	0.802	0.979	0.893	0.938	0.936	0.913	1.05	0.946	0.909
Oc1ccc(Cc2ccc(O)cc2)cc1	0.954	0.992	1.03	0.998	1.05	1.02	1.01	0.975	1.02	1.01
O=c1oc2ccccc2c(O)c1C1CCCc2ccccc21 (stereo not given)	1.15	0.938	0.916	0.926	1.09	0.796 (active)	0.701 (active)	1.09	1.02	1
CCOP(=S)(OCC)SCS(=O)(=O)C(C)(C)C	0.89	1.02	0.944	0.994	0.976	1.01	1.01	0.966	0.98	1.02
CC(C)Oc1cc(-n2nc(C(C)(C)C)oc2=O)c(Cl)cc1Cl	1.21	0.984	0.942	0.982	0.884	0.987	0.898	0.962	0.932	0.921
O=C(O)C1(O)c2ccccc2-c2ccc(Cl)cc21 (stereo not given)	0.865	0.979	0.935	1.08	1.04	0.958	0.984	0.936	0.993	1.03
CCS(=O)(=O)CCSP(=O)(OC)OC	0.829	1.02	0.962	1	0.979	1.01	0.986	1.01	0.975	1.01
CCCCCCCCCc1ccc(O)cc1	1.02	1.03	0.739 (active)	1.01	0.0469 (active)	1.01	0.289 (active)	0.929	1.03	0.925
CC1(C)CN=C(NN=C(/C=C/c2ccc(C(F)(F)F)cc2)/C=C/c2ccc(C(F)(F)F)cc2)NC1	0.911	0.961	0.979	1.03	0.902	1.03	0.991	0.998	0.972	1.09
CCOP(=O)(OCC)ON1C(=O)c2cccc3cccc(c23)C1=O	1.01	0.856	0.898	0.754 (active)	0.482 (active)	0.736 (active)	0.683 (active)	1.05	0.946	0.936
CCOP(=S)(OCC)SCCSCC	0.992	1.03	1.01	0.973	1.06	1.01	0.973	1.02	0.977	0.972
CN(C)C(=O)Nc1cccc(OC(=O)NC(C)(C)C)c1	1.19	0.771	1.01	0.977	1.4	0.958	0.883	1.01	0.928	0.918
CC(C1CC1)C(O)(Cn1cncn1)c1ccc(Cl)cc1 (mixture of isomers)	1.04	0.83	0.987	0.941	1.41	0.893	0.929	1.09	0.966	0.926
CCCCc1c(C)nc(NCC)nc1OS(=O)(=O)N(C)C	1.07	1.01	0.967	0.909	0.895	0.944	0.901	0.996	1.01	0.977
Oc1ccc(Cl)cc1Cc1cc(Cl)ccc1O	0.202 (active)	0.416 (active)	0.154 (active)	0.765	0.00782 (active)	0.359 (active)	0.163 (active)	0.598 (active)	0.633 (active)	0.878
Clc1cc(Cl)nc(-c2ccccc2)n1	1.12	0.877	0.99	0.995	1	0.971	0.956	1.09	0.956	0.927
COP1(=S)OCc2ccccc2O1 (stereo not given)	1.01	0.973	0.979	0.999	1.02	0.993	0.986	0.972	0.97	1.04
O=c1c2cc(F)ccc2nc(-n2cncn2)n1-c1ccc(Cl)cc1Cl	0.855	0.976	0.979	1.05	1	0.925	0.937	0.791	1.12	1.07
CCC/C(=N\OCC)C1=C(O)CC(CC(C)SCC)CC1=O (stereo not given)	0.936	1.01	0.989	1.02	0.974	0.992	1.01	0.85	1.01	1.01
CNC(=O)/C(=N\OC)c1ccccc1Oc1ccccc1	0.873	0.981	0.959	0.97	0.953	1.02	0.998	0.987	1.01	1.03
CC(C)OP(=O)(OC(C)C)SCc1ccccc1	1.12	0.976	0.99	0.981	0.997	0.964	0.968	0.902	0.968	1
